From PubChem BioAssay (NCI)
“And” between values parts separate entries of the source, which are not always exact repeats. Equal entries are not always repeated. The panel holds about 83,000 compounds, 20% with a hit somewhere; the sample as a whole holds those more often.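 Interpretation: 100, growth as untreated; towards 0, rising growth inhibition; 0, no net growth; 0 to -100, cell death. Compounds scoring below 10 were considered active.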 Values without a mark were called inactive. The source made the active and inactive calls.

These compounds were tested on MDA-MB-468 breast (assay: NCI-60 one-dose screen, 48 h (100 = growth as untreated, 0 = no growth, -100 = all killed)). Conditions: 10 µM unless noted.
CC/C=C\C[C@H](F)C/C=C1/C(=O)C=C[C@@H]1C/C=C\CCCC(=O)O gave a growth of 52.6%. c1cc[n+](C2c3ccccc3C([n+]3ccccc3)c3ccccc32)cc1 (stereo not given) was tested, and the growth was -37.4% (active). With CN1CCN(c2ccc(NC(=O)c3nc4ccc5[nH]ncc5c4c4c3CCCC4)cc2C(F)(F)F)CC1 the growth was 44%. CC1NC(=O)NC1CCCCCC(=O)O (stereo not given) showed a growth of 101%. CCCCCCCC(=O)Nc1nc2[nH]c(CN3CCN(Cc4cccc(I)c4)CC3)c(CN3CCN(Cc4cccc(I)c4)CC3)c2c(=O)[nH]1 was tested, and the growth was -85.6% (active). With NC1(C(=O)O)CSSC1 the growth was 29.6%. Work on CS(=O)(=O)c1ccc(C(=O)N/N=C/c2ccccc2Cl)cc1 yielded a growth of 96.1%. With CN1CCCCC1CCN1c2ccccc2Sc2ccc(Br)cc21 (stereo not given) the growth was 32.1%. For O=C1COCCN1c1ccc(NCc2cn(Cc3cccc4ccccc34)c3ccccc23)cc1, the growth was -24.8% (active). For N[C@@H](CO)C(=O)O, the growth was 103%. With NCCn1cc(-c2nc(-c3c[nH]c4ncccc34)cs2)c2cc(F)ccc21 the growth was 64.9%. For CN(C)c1cnccn1, the growth was 56.1%. In the case of CC(C)(C)c1ccc(NS(=O)(=O)c2ccc3nc(NC(=O)c4cnccn4)[nH]c3c2)cc1, the growth is reported as -18.6% (active). In the case of Cn1nc(C(F)(F)F)c(-c2ccc(Cl)c(C(F)(F)F)c2)c1-c1ccc(OCc2ccc(Cl)cc2)cc1O, the growth is reported as -18.7% (active). In the case of O=C1CC(c2ccccc2)Cc2nc3ccc(Br)cc3cc21 (stereo not given), the growth is reported as 0.354% (active). Work on C=CN(C(=O)N1CCN(c2cc3c(cc2F)c(=O)c(C(=O)O)cn3C2CC2)CC1)c1nc(-c2ccccc2)cs1 yielded a growth of 100%. Work on COC(=O)CNC(=O)c1cccc(-c2cc(=O)c3c(OC)c(OC)c(OC)cc3o2)c1 yielded a growth of 89.8%. In the case of CC1(C)CCC(S(=O)(=O)c2ccc3c(c2)/C(=N\O)c2cc(S(=O)(=O)N4CCC(O)(c5cccc(C(F)(F)F)c5)CC4)ccc2-3)CC1, the growth is reported as -78.4% (active). For N#CC(C#N)=C/C=C/c1cccc([N+](=O)[O-])c1, the growth was -56.4% (active) and -30.4% (active). For COCCC[C@H]1O[C@@](O)([C@H](C)[C@@H]2CC(OC)C(O)/C=C(C)/C=C(C)/C=C(\C)C(OC3O[C@@H](C)[C@H](O)C(O)[C@@H]3O)C(C)/C=C(C)/C=C(OC)/C=C(\C)C(=O)O2)C(OC)C(O)[C@]1(C)O[C@H]1C[C@@H](O)[C@H](O[C@H]2C[C@](C)(O)[C@H](O)C(C)O2)C(C)O1 (stereo not given in full), the growth was 9.61% (active). With O=C(NNc1ccccc1)OCc1ccccc1 the growth was 108%. For CC1(n2nnnc2N2CCCN(c3ncccc3N)CC2)CCC1, the growth was 93%. In the case of CC(=O)OCc1cc(-c2nc3ccccc3[nH]c2=O)nn1-c1ccc(Cl)cc1, the growth is reported as 89.3%. For CC1=C([Se]CC(OC(=O)[C@@H](CSSC(C)(C)C)NC(=O)C(C)(C)C)C(=O)NCCCCCC(=O)OCc2ccccc2)C(=O)c2ccccc2C1=O (stereo not given in full), the growth was -21.9% (active). O=[N+]([O-])c1cccc(C(c2ccccc2)c2ccccc2)c1 gave a growth of 93.9%. For O=C(Nc1cccc2[nH]c(C(F)(F)F)nc12)c1cc(Cl)ccc1Cl, the growth was 15.1%. With NC(=S)NS(=O)(=O)c1ccc(N)cc1 the growth was 96.5%. Work on COc1cc(-c2nn(C(=O)NS(=O)(=O)c3ccccc3)cc2-c2ccncc2)ccc1Cl yielded a growth of 68%. For COc1cc2nnn3c4ncccc4c(N=O)c3c2cc1OC, the growth was -50.9% (active). COc1ccc(C(=O)c2cc3c(N)c(C(=O)Nc4cccc(OC)c4)sc3nc2C)cc1 was tested, and the growth was 4.38% (active). With C=CCn1c(SCC(=O)Nc2ccc(C(=O)/C=C/c3cc(OC)c(OC)c(OC)c3)cc2)nnc1-c1cc(-c2ccc(S(N)(=O)=O)cc2)nc2ccccc12 the growth was 89.3%. CN1CCN(Cc2ccc(NC(=O)c3cncc(C#Cc4nc(N)nc5[nH]ncc45)c3)cc2C(F)(F)F)CC1 gave a growth of 35.1%. CCOC(=O)c1cc(C(=O)OCC)c(C)nc1C showed a growth of 109%. With CCn1c(SC/C(=N/O)c2ccccc2)nnc1-c1ccccc1 the growth was 108%. In the case of O=C(Nc1cccc(Cl)c1)Nc1nc2cc([N+](=O)[O-])ccc2o1, the growth is reported as 53.4%. With O=NN(CCCl)C(=O)NCc1ccc(-c2ccc(CNC(=O)N(CCCl)N=O)cc2)cc1 the growth was 101%. Work on CCOC(=O)c1c(C)n(-c2ccc(Cl)cc2)c2ccc(OC(=O)/C=C/c3ccccc3)cc12 yielded a growth of 22.9%. Compound O=C(O)c1cccc([N+](=O)[O-])c1/C=C/c1ccccc1 has a growth of 102%. For C=C(CNCCO)[C@@H]1CC[C@]2(CO)CC[C@]3(C)[C@H](CC[C@@H]4[C@@]5(C)CCC(NCCc6ccc(O)cc6)C(C)(C)[C@@H]5CC[C@]43C)[C@@H]12 (stereo not given in full), the growth was -77.3% (active). COc1ccccc1NC1=C(N2CCCCC2)C(=O)c2ccccc2C1=O was tested, and the growth was 65.9%.
